BRCA1 expr act: qHTS Assay to Identify Small Molecule Activators of BRCA1 Expression; Potency, µM (doses to about 46.1 µM), without a hit: top-dose activation, usual class: activators; actives 1.1% (n = 380,000); AID 624202, 2012; MCF7-BRCA1-FFLuc reporter, luminescence, 48 h; response scale: scaled: vehicle 0%, 10 µM genistein 100%; also: potency is read from the fitted curve at half-maximal effect; nearly all actives have a fitted effect of over 80% in size
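Cells: MCF7-BRCA1-FFLuc, 2000/well. Exposure: 48 h, 37 °C, 5% CO2. Read: luminescence, 15 min post-substrate. Controls: genistein 10 microM (maximal activation), DMSO (neutral).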
Apoferritin bind: qHTS Assay for Identification of Novel General Anesthetics; Ferritin light chain (Equus caballus), P02791; apoferritin/1-aminoanthracene competitive binding, fluorescence; Potency, µM (series often up to 77.5 µM), inactives show top-dose activity change, negative = displacement, usual class: inhibitors; actives 0.074% (n = 350,000); AID 485281, 2010; also: potency is read from the fitted curve at half-maximal effect; % is scaled to controls: 0 for no effect and ±100 for the full control effect; nearly all actives have a fitted effect of over 20% in size
Target sequence (P02791 2-175 limits assumed): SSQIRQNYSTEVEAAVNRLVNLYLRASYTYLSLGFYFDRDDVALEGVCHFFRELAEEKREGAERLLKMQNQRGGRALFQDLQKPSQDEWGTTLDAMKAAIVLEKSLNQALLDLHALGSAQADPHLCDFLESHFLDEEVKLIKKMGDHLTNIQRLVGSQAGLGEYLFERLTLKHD
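Read-out: endpoint 1-AMA fluorescence, excitation 380 nm and emission 535 nm, after compounds sit 10 min at room temperature with 10 uM horse-spleen apoferritin in 50% saturated 1-AMA/PBS. Values come from four-parameter Hill fits.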
PKM2 activator: qHTS Assay for Activators of Human Muscle isoform 2 Pyruvate Kinase; Pyruvate kinase PKM (Homo sapiens), P14618; purified PKM2, Kinase-Glo ATP luminescence, activation; response scale: 0% is enzyme alone, no compound; Potency, µM (titrated, usually from 57.5 µM), for inactives: top-dose activation, hits mostly activators; actives 0.34% (n = 260,000); AID 1631, 2009; also: potency is read from the fitted curve at half-maximal effect; % is scaled to controls: 0 for no effect and ±100 for the full control effect; nearly all actives have a fitted effect of over 55% in size
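Purified hPK-M2 (>95% pure) converted ADP (0.1 mM final) to ATP with 0.5 mM PEP in 50 mM imidazole pH7.2, KCl, MgCl2, Tween 20, BSA; 1 h at room temperature. ATP detected by Kinase-Glo luminescence.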
IL-2 act: qHTS of IL-2 Activators; IL-2 activation reporter assay, cell-based qHTS; stimulated with anti-CD3/CD4/CD28 beads; in transgenic mouse T cells; activation, % (series mostly up to about 46 µM); actives 0.065% (n = 360,000); AID 652025, 2013; in the data active = activation above about 50%; inconclusive = mostly about 30% to 49%; also: 0% is about no effect
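First, unstimulated transgenic mouse T cells were exposed to compound for 60 min. Next, anti-CD3/anti-CD4-coated beads with anti-CD28 were added. Finally, after 18 h at 37 degrees C, EGFP and DsRed were imaged.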
a7 integrin act: qHTS for Activators of Integrin-Mediated Alleviation for Muscular Dystrophy; actives 0.064% (n = 350,000); AID 624291, 2012; alpha7betagal myoblasts, beta-gal FDG fluorescence, 48 h; Potency, µM (doses to about 38.3 µM), for inactives: at the top dose activation, hits mostly activators;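 also: potency is read from the fitted curve at half-maximal effect; 100% = response of the positive control SU9516; nearly all actives have a fitted effect of over 60% in size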
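alpha7betagal+/- myoblasts (passage 13, 250/well) treated 48 h at 37C with compounds at 1:260 dilution of DMSO stock. Lysed, then beta-galactosidase activity read as FDG fluorescence (ex 480/em 540) after 30 min, with pre-read for autofluorescence.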
Numbers without * were called inactive; ? = inconclusive; nt = no result given; [ ] = dose if it differs, or a comment. Most compounds without a hit are left out; they make up all but 1.3% or so of the library. Unless noted, calls follow the shape of the dose curve; as a rule, active = well fitted curve in the direction sought with a large enough effect; inconclusive = small, poorly fitted or top-dose-only effect, or another doubt; inactive = no such curve, though single readings can be large; an effect the other way counts as inactive or inconclusive.

SMILES	BRCA1 expr act	Apoferritin bind	PKM2 activator	IL-2 act	a7 integrin act
O=C(NCCc1ccccc1)c1cccc(NC(=O)C2CCC2)c1	?	nt	nt	0	0%
COc1ccc(CC(=O)OCC(=O)c2c[nH]c3ccccc23)cc1	-19%	nt	nt	0	20%
C=C(C)C(O)/C=C/c1ccc(C)cc1 (stereo not given)	nt	-19%[15.3 µM]	nt	nt	nt
COc1ccc(/C=C/C(=O)NCCCN2CCCC2)cc1	-8%	-4%	nt	1	?
COc1ccc(Nc2nc3ccccc3nc2NS(=O)(=O)c2ccc(Cl)cc2)cc1OC	20%	1%	nt	nt	nt
CCOc1ccc2cc(C(=O)NCc3ccccc3)c(=N)oc2c1	43%	8%	nt	0	8%
CC(C)CSc1ccccc1NC(=O)c1sc2nc(-c3ccncc3)ccc2c1N	-24%	-14%	nt	nt	nt
CC(=O)Nc1ccc(OCC(O)Cn2c(C)nc3ccccc32)cc1 (stereo not given)	0%	-4%	9%	-1	-7%
COc1ccc(-c2nc3c(C#N)c[nH]n3c2NC2CCCC2)c(OC)c1	nt	-13%	nt	nt	nt
Nc1cc([N+](=O)[O-])ccc1Nc1ccccc1	23%	16µM*	-1%	-4	-47%
CCOc1ncccc1C(=O)NCCN1C(=O)S/C(=C/c2cccs2)C1=O	-4%	-3%	16µM*	-1	23%
CCCSc1nnc2[nH]c(=O)cc(C)n12	nt	-4%	nt	nt	nt
COc1cccc(O)c1O	nt	-15%	nt	nt	nt
O=C(NC1C(=O)NNC1c1ccccc1)c1ccc(F)cc1 (stereo not given)	-6%	-10%	-7%	-1	5%
COc1cc2c(NC3CCN(C)CC3)nc(N3CCCN(C)CC3)nc2cc1O	7%	nt	nt	nt	nt
CC(=O)Nc1ccc(OCC(O)Cn2c(C(C)C)nc3ccccc32)cc1 (stereo not given)	4%	-2%	1%	72*	-32%
CCCCc1cc2c(cn1)=C(OC(=O)CCC(=O)OC)C(C)(OC(=O)CC)C(=O)C=2 (stereo not given)	nt	nt	-2%[11.5 µM]	nt	nt
Cc1nc2ccc(NC(=O)N3CCCCC3)cc2s1	11µM*	-7%	4%	-2	-10%
N/C(=N\OC(=O)/C=C/c1ccccc1)c1ccccc1	7.1µM*	-17%	-17%	-1	8%
CSc1ccc(/C=N/n2c(C)cc(C)cc2=O)cc1	10µM*	-18%	-4%	-1	0%
COc1ccc(CNC(=O)c2ccc(C(C)(C)C)cc2)cc1	3.5µM*	?	-19%	-1	23%
COc1cc(-c2cc(OC)c3c(C)oc(C)c3c(=O)c2)ccc1OC(=O)c1cccc(Cl)c1	nt	-13%	nt	nt	nt
Nc1c(C(=O)NCc2ccco2)nnn1-c1ccccc1	13µM*	-15%	1%	-4	-6%
Cc1cc(C)nc(-n2nc(C)c3c2N(Cc2ccccc2F)C(=O)CC3c2ccc(Cl)cc2)n1 (stereo not given)	nt	-2%	nt	nt	nt
CCOC(=O)c1ccc(NC(=O)c2ccccc2)cc1	2.8µM*	-2%	-2%	0	16%
SMILES	BRCA1 expr act	Apoferritin bind	PKM2 activator	IL-2 act	a7 integrin act
CCCC1(C)Nc2ccccc2-c2nc3ccccc3n21 (stereo not given)	8.9µM*	12%	-4%	-2	-1%
OC[C@H]1OC(O)[C@@H](O)[C@@H](O)[C@H]1O (stereo not given in full)	nt	4%	nt	nt	nt
C=CCN1CCN(C(=O)CSc2ccccc2)CC1	11µM*	-3%	-1%	0	5%
COC(=O)c1c(NC(=O)CC2Nc3cc(C)c(C)cc3NC2=O)sc(C)c1C (stereo not given)	13%	5%	11%	62*	-3%
COc1cccc(NC(=O)Cc2ccccc2)c1	78%	?	7%	0	9%
Cc1cc(NC(=O)c2cccc(Oc3ccccc3)c2)n[nH]1	11µM*	-9%	-2%	1	2%
COc1ccc(F)cc1C(=O)C1CCCN(Cc2cccn2-c2cccnc2)C1 (stereo not given)	-33%	-15%	35µM*	0	-15%

From PubChem BioAssay
